Out of some 350,000 compounds screened, about 31,000 (8.9%) were called active. Inconclusive results (about 15%) are left out. Calls follow the shape of the dose curve; as a rule, active = well fitted inhibition curve with a large enough effect; inconclusive = small, poorly fitted or top-dose-only effect; inactive = no such curve, though single readings can be large or run the other way. The list comes from a sample in which actives are over-represented; it also holds similar structures and randomly drawn compounds.
The compounds below were run against Histone-lysine N-methyltransferase EHMT2 (Homo sapiens) (UniProt Q96KQ7) (assay: qHTS Assay for Inhibitors of Histone Lysine Methyltransferase G9a). Details: G9a H3K9 monomethylation, AlphaScreen, 2 h; series mostly up to 59 µM; activity, negative = inhibition: at the top concentration.
Sequence of Histone-lysine N-methyltransferase EHMT2 (Homo sapiens) (Q96KQ7 913-1193 limits assumed): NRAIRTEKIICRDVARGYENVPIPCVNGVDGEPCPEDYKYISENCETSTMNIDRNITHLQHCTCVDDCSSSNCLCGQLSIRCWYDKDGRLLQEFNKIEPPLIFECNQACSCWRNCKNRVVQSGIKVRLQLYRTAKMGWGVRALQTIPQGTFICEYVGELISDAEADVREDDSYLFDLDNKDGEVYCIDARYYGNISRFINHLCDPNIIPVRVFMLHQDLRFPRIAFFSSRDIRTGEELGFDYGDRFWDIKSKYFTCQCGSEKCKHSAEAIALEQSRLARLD
Procedure, shortened: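 G9a (20 nM) was preincubated 15 min with compound, then reacted 2 h at room temperature with 500 nM biotin-H3K9 peptide and 20 µM SAM. Monomethyl-H3K9 detected by AlphaScreen using anti-H3K9me1 antibody.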
% is scaled to controls: 0 for no effect and ±100 for the full control effect; potency is read from the fitted curve at half-maximal effect.
Also: nearly all actives have a fitted effect of over 75% in size.

activity, negative = inhibition, inactive:
CCC1=NN2C(=N)/C(=C/c3cc(C)n(-c4ccccc4)c3C)C(=O)N=C2S1 -24.1% [at 102 µM]
N#CC1(NC(=O)COc2ccc3oc4ccccc4c3c2)CCCCC1 -2.61%
COc1ccc(C(=O)NCC(c2ccco2)N2CCc3ccccc32)cc1OC (stereo unspecified) -2.6% [at 0.501 µM]
O=C(c1ccc(Cl)s1)N(Cc1nnc(-c2ccccc2Cl)o1)C1CC1 9.15% [at 12.7 µM]
COC(=O)c1ccccc1NC(=O)C(Cc1ccccc1)N1Cc2ccccc2C1=O (stereo unspecified) -33.9%
CC(C)(C)c1cc(C(=O)NCc2cccnc2)ccn1 17.8% [at 0.501 µM]
Cc1cc2nc(NC(=O)c3ccc(S(=O)(=O)N4CCOCC4)cc3)sc2cc1C -1.89%
COc1ccc(/C=C(\NC(=O)c2ccccc2)C(=O)NCCN2CCOCC2)cc1OC 11.3% [at 102 µM]
Cc1ccc(CCNC(=O)C2CCN(c3nnc(-n4cccc4CNc4ccc(C)cc4)s3)CC2)cc1 -6.97%
COc1ccc(OCC(=O)Nc2cc(C)c(Cl)cc2OC)c([N+](=O)[O-])c1 -4.05%
CCOC(=O)c1ccc(N2C(=O)c3[nH]nc(-c4ccccc4)c3C2c2ccc(C(C)C)cc2)cc1 (stereo unspecified) -0.307%
COC(=O)c1cc(NC(=O)CCS(=O)(=O)c2cc(Br)cc3c2N(C(=O)C2CC2)CC3)cc(C(=O)OC)c1 0.579%
CCCNC(=O)c1onc(CSc2ccc(F)cc2)c1C(=O)NC(C)C 20% [at 2.33 µM]
CSc1ccc(S(=O)(=O)NCc2ccc(Cl)cc2)cc1 15.9% [at 12.7 µM]
O=C(COC(=O)C1CC2CCCC(C1)C2=O)NC(=O)c1ccccc1 (stereo unspecified) -4.63% [at 12.7 µM]
O=C(N/N=C/c1ccc2c(c1)OCO2)C(=O)N1CCCC1 5.14% [at 102 µM]
CC(C)CC(=O)NCC(c1ccc2c(c1)OCO2)N1CCN(c2ccc(F)cc2)CC1 (stereo unspecified) 2.2%
Cn1nnnc1SCCCNCc1cccc(OCc2ccc(Cl)cc2)c1 -4.08%
CCCc1ccc(C(=O)COC(=O)CN2C(=O)NC3(CCCCC3C)C2=O)cc1 (stereo unspecified) -4.43% [at 12.7 µM]
O=C(COC(=O)c1cnccn1)Nc1ccc(Cl)cc1C(F)(F)F -3.19% [at 0.501 µM]
Cc1nc2c(c(C)nn2-c2ccccc2)c(C)c1CCC(=O)NCCc1ccc(Cl)cc1 13.2%
COc1ccccc1-c1nc(N2CCN(C)CC2)c2ccccc2n1 0.0472% [at 0.501 µM]
COc1ccccc1-c1nnc(SCC(N)=O)o1 -28.6%
COc1ccc(Cl)cc1NC(=O)CN(C)C(=O)c1ccc2n[nH]nc2c1 15.9% [at 12.7 µM]
O=C(CSc1nnc(Nc2ccccc2)s1)Nc1cccnc1Cl -22.7% [at 102 µM]
CCOC(=O)c1cc2c(=O)n3ccccc3nc2n(CCCOC)c1=NC(=O)C(C)Oc1ccccc1 (stereo unspecified) 6.36%
Cc1ccc(S(=O)(=O)N(Cc2nc(-c3ccc(Cl)cc3)no2)C2CCCCC2)cc1 19%
Cc1cccc(C(=O)OC(C)C(=O)NC2CCCc3ccccc32)c1O (stereo unspecified) 18.2% [at 12.7 µM]
O=C1COc2ccc(C(=O)CSc3ccc(Br)cc3)cc2N1 8.05% [at 12.7 µM]
COc1ccccc1-n1c(CNC(=O)c2ccccc2)nnc1SCC(=O)Nc1nnc(C)s1 -4.37% [at 102 µM]
Cc1c(Cl)cccc1NC(=S)NCc1ccc2c(c1)OCO2 4.92%
Cn1c(=O)c2c(ncn2CC(=O)Nc2cccc(C(F)(F)F)c2)n(C)c1=O 27.9%
Cc1cc(C)cc(NC(=O)CCS(=O)(=O)c2cc3c4c(c2)CCN4C(=O)CC3)c1 -41.9%
Cc1nc2sc3c(c2c(=O)n1NC(=O)CCl)CCCC3 -21.8% [at 102 µM]
COc1ccc(CCNC(=O)CCCCn2c(=O)c3ccccc3n(Cc3ccccc3C)c2=O)cc1OC -0.422%
COC(=O)c1ccc(CSc2ccc(S(=O)(=O)N3CCCCC3)cn2)cc1 -3.87% [at 12.7 µM]

Potency, active:
NS(=O)(=O)c1cccc(NC(=O)CN2CCCc3ccccc32)c1 44.7 µM
CC(O)CNCCOc1cccc(Oc2ccccc2)c1 (stereo unspecified) 31.6 µM
O=C(NCc1ccco1)c1sc2cccc(F)c2c1Cl 8.91 µM
O=C(/C=C\NCC(=O)c1ccccc1)c1ccccc1 6.31 µM
COC(=O)c1c(-c2ccc(C)cc2)csc1N 31.6 µM
COc1ccc(NCCc2ccccn2)cc1 39.8 µM
O=S(=O)(c1ccccc1)c1nc(Cc2ccccc2)oc1N1CCOCC1 7.08 µM
O=C(Nc1nnc(CCOCCOCCc2nnc(NC(=O)c3ccco3)s2)s1)c1ccco1 14.1 µM
CCOC(=O)CNC(=O)CSc1nnc(-c2cccc(OC)c2)n1CC 50.1 µM
COc1ccccc1N1CC(C(=O)Nc2nnc(SCC(=O)NCC3CCCO3)s2)CC1=O (stereo unspecified) 31.6 µM

Source: PubChem BioAssay AID504332 (National Center for Advancing Translational Sciences (NCATS), 2011)
